Screen size: about 320,000 compounds; about 2,100 (0.66%) were called active. About 53% were inconclusive and are not listed. Calls follow the shape of the dose curve; as a rule, active = well fitted inhibition curve with a large enough effect in the signal ratio, with a control signal flat (not every such curve was filed as active); inconclusive = small, poorly fitted or top-dose-only effect, or effect the other way, or a change in a side signal; inactive = flat fitted curve, though single readings scatter; the % refers to the signal ratio. Only a selection was taken, and actives are over-represented in it overall.
assay: qHTS Assay for Lipid Storage Modulators in Drosophila S3 Cells; details: BODIPY lipid droplet fluorescence, 18-24 h, cells fed with added oleic acid; cell number change: measured here: cell count max response; series mostly up to 46.1 µM;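 as to cell number change: cells counted by Cell Tracker Red CMTPX staining in the red channel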; as to lipid storage change, negative = inhibition: % is scaled to controls: 0 for no effect and ±100 for the full control effect
Procedure, shortened: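 Laser-scanning cytometry quantifies lipid droplet accumulation (500–530 nm total intensity; droplet/cell object ratio) in oleic acid-fed (400 uM added) Drosophila S3 cells treated with a concentration series. 20 uM Triacsin C defined 100% inhibition.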
Potency is read from the fitted curve at half-maximal effect.

SMILES | Potency | cell number change | lipid storage change, negative = inhibition
C/C(=N\NS(=O)(=O)c1ccc([N+](=O)[O-])cc1)c1c[nH]c2ccccc12 | inactive | -0.495% | 
C=C(C)CSc1nnc([C@@H]2CCCN2C(=O)OC(C)(C)C)o1 | inactive | 9.31% | 
Cc1ccc(C(=O)N2CCN(c3ccc(NC(=O)c4cccnc4)cc3)CC2)cc1 | inactive | 4.57% | 
O=C(/C=C/c1ccc([N+](=O)[O-])cc1)c1ccco1 | inactive | -5.18% | 
COc1cc(OC)c(C(=O)Nc2ccc(S(=O)(=O)N3CCCCC3)cc2)cc1OC | 6.51 µM (active) | 2.89% | 
COc1ccc(NC(=O)C2CSC(C)(C)N2C=O)cc1 (stereo not given) | inactive | 7.51% | 
COc1ccccc1-c1ccc(SCC(=O)NCc2ccc3c(c2)OCO3)nn1 | inactive |  | 
COCC(C)N1CCC(n2nccc2NC(=O)c2ccc3c(c2)OCO3)CC1 (stereo not given) | inactive | 11.7% | 
Cc1ccc(-c2c(C(=O)N/N=C/c3c[nH]c4ccccc34)nnn2-c2nonc2N)cc1 | 14.6 µM (active) | -29.2% | 
CCOC(=O)C(CCCOc1cccc(OC)c1)C(=O)OCC | inactive | -10.4% | 
O=C(Nc1nc(SCc2ccc(F)cc2)ns1)c1ccco1 | inactive | -12.1% | 
NC(=O)CC(NC(=O)Cc1ccc(Br)cc1)c1ccc(NCCc2ccc(Cl)cc2)c([N+](=O)[O-])c1 (stereo not given) | inactive | -9.69% | 
CCCCc1nnc(NC(=O)CSc2nc(O)c(-c3ccccc3)c(=O)[nH]2)s1 | inactive | -17.7% | 
COC(=O)CSc1nnc(CNS(=O)(=O)c2ccc(Cl)cc2)n1C | 20.6 µM (active) | -22.7% | 
CCc1nnc(NC(=O)C2CCN(S(=O)(=O)Cc3ccccc3)CC2)s1 | inactive | -9.95% | 
O=C(C1CCCN(Cc2ccc(Cl)cc2)C1)N1CCCCC1 (stereo not given) | inactive | 22.8% | 
O=C(c1ccco1)N(Cc1ccc(Cl)cc1)C1CCS(=O)(=O)C1 (stereo not given) | inactive | 5.9% | 
Cn1c2ccc(Br)cc2c2nnc(SCC(=O)O)nc21 | inactive |  | 
COc1ccc(C(=O)OCc2ccc(C)cc2)cc1S(=O)(=O)N1CCOCC1 | inactive | 0.435% | 
N#C/C(=C\c1ccc(Oc2ccc(C(F)(F)F)cc2[N+](=O)[O-])cc1)c1nc2ccccc2[nH]1 | inactive | -10.6% | 
O=C(O)Cc1sc(Nc2cccc3ccccc23)nc1-c1ccc(Cl)cc1 | inactive | 13.4% | 
CCc1nc2ccccc2c(C(=O)OCC(=O)NCc2ccco2)c1C | inactive | 16.5% | 
Cn1c(CCNC(=O)c2ccc(Cl)cc2)n[nH]c1=S | inactive | -13.4% | 
Cc1nnc(NC(=O)Cn2nc(C)c3ccccc3c2=O)s1 | inactive | 9.11% | 

SMILES | Potency | cell number change | lipid storage change, negative = inhibition
COC(=O)c1cc(C(=O)Nc2cccc(C)n2)cc([N+](=O)[O-])c1 | inactive |  | 
CCN(CC)C(c1ccc(F)cc1)c1nnnn1CC1CCCO1 (stereo not given) | 18.4 µM (active) | 4.03% | 
Cc1ccc(S(=O)(=O)N(C)c2ccc(C(=O)N3CCC(C(N)=O)CC3)cc2)cc1 | 23.1 µM (active) | -5.24% | 
CCN(CC)C(=O)CSc1nc(N)c(C#N)c(-c2cccs2)c1C#N | inactive | -4.19% | 
CCC1=NN2C(=N)/C(=C/c3ccc(OS(=O)(=O)c4ccccc4)c(OC)c3)C(=O)N=C2S1 | 1.84 µM (active) | 4.58% | 
CC(=O)NCC1CCCN(C(=O)c2oc3c(F)cccc3c2C)C1 (stereo not given) | inactive | -13.1% | 
Cc1ccc(Cl)cc1N(CC(=O)NC1CCCC1)C(=O)c1csnn1 | 0.82 µM (active) | 11.3% | 
O=C(Cc1cccc(NC(=O)C2CCN(C(=O)CCc3ccccc3)CC2)c1)Nc1cccc(C(=O)N2CCCC2)c1 | inactive | -25.9% | 
CN(C)C(=O)c1nc2ccc(Cl)cn2c1CNCc1ccccc1OC(F)(F)F | inactive | -4.39% | 
Oc1[nH]c2ccccc2c1N=Nc1ccc(F)cc1 | 20.6 µM (active) | -4.65% | 
COc1ccccc1CNCC(c1ccccc1)c1ccccc1 | 1.46 µM (active) | -20% | 
CC1(CCc2ccccc2)NC(=O)N(CC(=O)O)C1=O (stereo not given) | inactive | -3.79% | 
Cc1nn(-c2ccc(F)cc2)c(C)c1CN1CCN(CCC(C)C)C(CCO)C1 (stereo not given) | inactive | 12.5% | 
COc1ccccc1CN1CCCCCC1 | inactive | 10.4% | 
O=C(Nc1nnc(C2CC2)s1)c1cccc(S(=O)(=O)N2CC(c3ccccc3)CC2=O)c1 (stereo not given) |  |  | 14.3% [at 9.22 µM] (inactive)
CC(C)c1c(C(=O)N/N=C/c2cccnc2)nnn1-c1nonc1N | inactive | -22.2% | 
O=C(NCCc1ccccc1)C1CCCN1C(=O)Nc1ccc(F)cc1 (stereo not given) | inactive | -10% | 
O=C(Nc1ccc2oc(-c3cccnc3)nc2c1)c1ccc([N+](=O)[O-])o1 | 3.66 µM (active) | -27.4% | 
CC(=O)c1cc(C(=O)Nc2ccc3ccccc3c2)c(C)o1 | inactive | 16% | 
O=C(CN(Cc1ccc(F)cc1)S(=O)(=O)c1ccccc1)N1CCCCC1 | inactive | -14.4% | 
Cn1nnnc1SCCNCc1ccccc1OCc1ccccc1 | inactive | 16.4% | 
CC(=O)NCCC(=O)Nc1nc(-c2ccccc2Cl)cs1 | inactive |  | 
O=C(NC1CCCCC1)C(c1ccc(F)cc1)N(Cc1ccco1)C(=O)Cn1nnc2ccccc21 (stereo not given) | 16.4 µM (active) | 19.8% | 
CC(=C\c1ccccc1)/C=C1/SC(=S)N(CCC(=O)O)C1=O | inactive | 5.93% | 

SMILES | Potency | cell number change | lipid storage change, negative = inhibition
CN(C)CC(C)(C)CNS(=O)(=O)c1ccc(Cl)cc1 | inactive | 27.8% | 
Cc1cc(=O)[nH]c(N/N=C/c2ccc(Cl)cc2Cl)n1 | inactive | 3.1% | 
Cc1cc(C)nc(N2CCC(C(=O)NC3CC3)CC2)n1 | 0.58 µM (active) | 11.7% | 
Cc1ccc(C(C[N+](=O)[O-])n2nc(C)cc2C)cc1 (stereo not given) | inactive | 28.9% | 
O=C(Nc1ccc(F)cc1)N1CCCCCC1 | inactive | 7.77% | 
O=C1NN(c2ccc(Cl)c(Cl)c2)C(=O)/C1=C/c1cccc(OC(=O)c2cccs2)c1 | 23.1 µM (active) | -11.7% | 
CCCN(CCC)Cc1c(C(=O)N/N=C/c2c[nH]c3ccccc23)nnn1-c1nonc1N | inactive | 9.46% | 
COCCN1C(=O)C(O)=C(C(=O)c2ccco2)C1c1cccc(Oc2ccccc2)c1 (stereo not given) | inactive | 11.9% | 
CC(C)=C1C2CCC1C(C(=O)NCCc1ccccc1)C2C(=O)O (stereo not given) | inactive | 6.84% | 
Cc1cc(NC(=O)c2cccs2)ncc1NC(=O)c1cccc(F)c1 | inactive | 0.447% | 
C/C(=N\NC(=O)c1cccs1)c1cccnc1 | inactive | 20.6% | 
CC(C)N1CC2=C(OC(N)=C(C#N)C2c2cccnc2)/C(=C/c2cccnc2)C1 (stereo not given) | inactive | -0.305% | 
COc1cccc(C(=O)COC(=O)C(C)N2C(=O)c3ccccc3C2=O)c1 (stereo not given) | inactive | 8.05% | 
Cc1ccc(Nc2cnn(C34CC5CC(CC(CC(=O)O)(C5)C3)C4)c(=O)c2Cl)c(Cl)c1 | inactive | 5.36% | 
COc1ccc(-c2ccc3ccccc3n2)cc1 | inactive | -4.92% | 
C/C(=C\c1ccco1)C1Nc2cccc3cccc(c23)N1 | 18.4 µM (active) | -14.8% | 
COc1ccc(N2CCN(C(=O)NC34CC5CC(CC(C5)C3)C4)CC2)cc1 | inactive |  | 
CCSc1nnc(NC(=O)CSc2nnc(-c3c[nH]c4ccccc34)n2C)s1 | 2.06 µM (active) | -1.84% | 
CCOc1ccc(N=C2NC(=O)/C(=C/C(=O)OC)S2)cc1 | 25.9 µM (active) |  | 
Cc1ccc(C(=O)N2CCN(c3ccc(NC(=O)c4ccc5c(c4)OCCO5)cc3)CC2)cc1 | inactive |  | 
COc1cc(C2CC(=O)Oc3c(C(CCN4CCN(c5ccccc5)CC4)c4ccc(N(C)C)cc4)c(OC)cc(OC)c32)cc(OC)c1OC (stereo not given) | inactive | -0.692% | 
CCn1c(NC(=O)c2cccc(Cn3cc(Cl)cn3)c2)nc2ccccc21 | inactive | -10.4% | 
Cc1c(C)n(CCO)c2ncnc(Nc3ccc(F)cc3)c12 | inactive | 17.8% | 
CC1CC(Nc2ccccc2)=CC(=O)O1 (stereo not given) | inactive |  | 

SMILES | Potency | cell number change | lipid storage change, negative = inhibition
COC(=O)c1ccc(NC(=S)N2CCCC2)cc1 | inactive | -8.77% | 
Cc1nonc1C(=O)N/N=C/c1cc2c(cc1Br)OCO2 | inactive | 13% | 
O=C(OCCOCCN=C1NS(=O)(=O)c2ccccc21)C1CC(=O)N(c2ccccc2)C1 (stereo not given) | 8.2 µM (active) |  | 
Cc1ccc2c(c1)N(S(=O)(=O)c1ccc3c(c1)NC(=O)CC(=O)N3)CCO2 | inactive | 15% | 
COc1ccc(Oc2coc3c(CN4CCOCC4)c(O)ccc3c2=O)cc1 | inactive | 10.6% | 
O=C(Nc1nc2ccccc2[nH]1)c1cccc([N+](=O)[O-])c1 | inactive | -8.28% | 
COc1cccc(NC(=O)C2C3C=CC4(O3)C2C(=O)N(CCN2CCCCC2)C4C(=O)NC2CCCCC2C)c1 (stereo not given) | 5.8 µM (active) | 14.4% | 
COC(=O)c1ccc(OC(=O)c2ccccn2)cc1 | inactive | 10.3% | 
O=C1c2ccccc2NC(c2cccc([N+](=O)[O-])c2)N1CCc1ccccc1 (stereo not given) | 5.8 µM (active) | 8.73% | 
Cc1nn(CC(=O)Nc2ccc(N(C)C)cc2)c(C)c1[N+](=O)[O-] | inactive | -14.5% | 
COc1cccc(NC(=O)C2CC(=O)n3cnnc3S2)c1 (stereo not given) | inactive | -29% | 
COc1ccc(S(=O)(=O)N(C)CC(=O)Nc2ccc3c(c2)OCO3)cc1 | inactive | -1.44% | 
O=C(COC(=O)CNS(=O)(=O)c1cccc(Br)c1)NC(=O)Nc1ccc2c(c1)OCCO2 | inactive |  | 
COc1ccc(NC2CC(=O)N(c3cccc(C)c3)C2=O)cc1 (stereo not given) | inactive | -0.809% | 
O=[N+]([O-])c1ccc(Oc2ccc(/C=N/O)cc2)nc1 | inactive | -1.55% | 
O=C(COc1ccccc1Br)N1CCNC1=O | inactive | -13% | 
CC(=O)c1ccc(N2CCN(C(=O)Nc3ccc(F)cc3F)CC2)cc1 | inactive | 18.2% | 
CCN(CC)c1nc2n(c(=O)n1)CCN2CC | 5.17 µM (active) | 14.9% | 
Cc1ccc[n+](CC(=O)N2CCCc3ccccc32)c1 | inactive | -16.8% | 
O=C(Nc1ccc(F)cc1)C(c1ccccc1)N1CCN(C(=O)c2ccco2)CC1 (stereo not given) | inactive |  | 
COc1ccc(C(C)=O)cc1COC(=O)c1cc(=O)c2ccccc2o1 | 18.4 µM (active) | 5.13% | 
CC(C)(C)c1nnc(NC(=O)c2ccc3c(c2)OCO3)s1 | inactive | 5.88% | 
CC(NC(=O)CN1CCN(c2ccc(Cl)cc2)CC1)c1ccccc1 (stereo not given) | inactive | -1.82% | 
O=C(c1cc(-c2ccc3c(c2)OCO3)on1)N1CCN(c2ccc(F)cc2)CC1 | inactive | 27.5% | 
